Assay outcomes from PubChem BioAssay.
Efflux pump mplx: blocks antifungal efflux pumps in multiplex yeast assay; S. cerevisiae Candida pump triplex, Nile Red efflux; inhibition, % at 10 µM; 0.44% of 330,000 active; AID 485275;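 active = plate passing quality check with inhibition over a set limit, or well fluorescence over plate mean plus 4 SD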;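 note: Nile Red retained in pooled yeast measured as flow cytometry median fluorescence; 0% = buffer negative control and 100% = Enniatin B positive control; higher means more Nile Red kept so more efflux inhibition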
PHOSPHO1 block: blocks human PHOSPHO1 phosphatase activity; recombinant PHOSPHO1, absorbance phosphatase assay; inhibition, % at 13.3 µM; 1.1% of 290,000 active; AID 1565; in the data active = inhibition above about 60%
Target sequence (Q8TCT1 whole entry, looked up): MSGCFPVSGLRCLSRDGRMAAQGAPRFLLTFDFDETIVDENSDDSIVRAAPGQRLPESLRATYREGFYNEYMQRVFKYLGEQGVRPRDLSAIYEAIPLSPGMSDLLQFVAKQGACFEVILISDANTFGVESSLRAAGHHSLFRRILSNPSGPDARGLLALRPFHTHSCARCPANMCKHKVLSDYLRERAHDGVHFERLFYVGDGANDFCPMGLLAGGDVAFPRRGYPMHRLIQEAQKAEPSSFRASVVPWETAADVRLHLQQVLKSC
H9c2 protect: modulators protecting cardiomyocytes from myocardial damage; H9c2 cardiomyocytes, H2O2 injury protection, ATPLite, 2 h; protection from H2O2 cell death, % at 20 µM; 0.63% of 360,000 active; AID 588492;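 active = compounds giving at least 50% protection of heart cells from peroxide-induced death in the single-dose screen, raw or plate-pattern-corrected value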;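 note: 0% = DMSO wells with peroxide and 100% = DMSO wells without peroxide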
KCC2 mod: modulators of human KCC2 chloride dependent transport; 2.2% of 190,000 active; B-score of Tl+ flux slope (higher = more flux/activation; lower = inhibition) at 10 µM; AID 1456; Q9H2X9; KCC2 cells, thallium flux FluoZin-2 fluorescence;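 active = thallium flux slope and its plate-corrected score both differing from the plate sample mean at a set confidence after two filtering rounds, in either direction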;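 note: slope of fluorescence scaled to starting intensity during 10 to 20 s after thallium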
Calb FLC: affects C. albicans growth with fluconazole | C. albicans CaCi-2 (fluconazole-resistant clinical isolate) + fluconazole, Alamar Blue growth, 48 h | AID 1979 | growth inhibition, % (test concentration not listed) | 0.57% of 300,000 active;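 active = growth inhibition above about 58% in most replicates, limit read from the data, passing the limit was not always enough; inconclusive = exactly half the replicates above a set limit; inactive = most replicates below a set limit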;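 note: all wells also contain fluconazole at 8 µg/ml as a sub-toxic cotreatment; 0% = median of DMSO wells and 100% = median of geldanamycin control wells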
KCC2 sec1: KCC2 (human) modulation, secondary assay | normalised thallium flux (F/F0 slope) at 10 µM | 15% of 3,700 active | AID 1713 | HEK293-KCC2, thallium flux, FluoZin2 fluorescence; hits give high values | shares compounds with KCC2 mod;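 active = thallium flux slope above the same plate's solvent-only control mean plus 3 SD; inconclusive = the two replicate wells disagree; inactive = no significant difference from solvent-only control wells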
KCC2 bumet counter: thallium flux persisting under bumetanide in KCC2 cells, counter-screen secondary assay | shares compounds with KCC2 mod | HEK293-KCC2 + bumetanide/ouabain, thallium flux FluoZin2; hits give high values | normalized thallium flux at 10 µM | 49% of 3,700 active | AID 1714;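 active = thallium entry rate above the same plate's blocked-transporter control wells by more than 3 SD; inconclusive = the two repeat wells disagree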;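 note: raw slope of fluorescence over initial fluorescence between 10 and 20 s after thallium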
KCC2 secondary2: confirmation of human KCC2 transport modulators; shares compounds with KCC2 mod; HEK293-KCC2, thallium flux FluoZin2 fluorescence; actives lie on both sides; F/F0 rise rate, 10–20 s post-thallium; normalized thallium flux at 10 µM; 23% of 3,700 active; AID 1715;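 active = thallium flux slope more than 3 SD above or below the plate's solvent-only control mean, mostly below; inconclusive = the two repeat wells disagreed; inactive = no significant shift from solvent-only controls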;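 note: raw slope with 0.1% DMSO as baseline and bumetanide as block control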
HEK293 Tl flux: parental HEK flux effect, counter-screen. shares compounds with KCC2 mod. HEK293 parental cells, thallium flux FluoZin2, ouabain; baseline-ratio fluorescence slope, 10–20 s after thallium. thallium flux rate (normalised fluorescence) at 10 µM. 46% of 3,700 active. AID 1716;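 active = thallium flux rate significantly above the same plate's solvent-only control wells, beyond their mean plus 3 SD; inconclusive = the two replicate wells gave conflicting results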
KCC2 retest ouab: modulates human KCC2 on retest with ouabain; shares compounds with KCC2 mod; HEK293-KCC2, thallium flux FluoZin2 fluorescence; bidirectional: low = inhibitor, high = activator; raw Tl+ flux slope (below DMSO = inhibition, above = activation) at 10 µM; 48% of 3,700 active;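 active = thallium flux slope beyond 3 SD from same-plate DMSO control mean in most replicates, usually higher, sometimes lower; inconclusive = repeat tests gave conflicting results; inactive = no significant difference from controls in most replicates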;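 note: slope of initial-normalized fluorescence between seconds 10 and 20 after thallium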
HEK293 Tl flux2: parental HEK flux effect, counter-screen 2; HEK293 parental, thallium flux FluoZin-2 fluorescence slope; 33% of 3,700 active; shares compounds with KCC2 mod; thallium flux slope at 10 µM;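 active = thallium flux slope above the same plate's solvent-control mean plus 3 SD in both duplicate wells; inconclusive = duplicate wells that disagreed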;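 note: run without ouabain in cells lacking the KCC2 cotransporter; slope of fluorescence scaled to its starting value between 10 and 20 s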
Numbers without * were called inactive; ? = inconclusive; nt = no result given. An excerpt weighted towards active compounds, which were near 3.3% of everything screened.

SMILES	Efflux pump mplx	PHOSPHO1 block	H9c2 protect	KCC2 mod	Calb FLC	KCC2 sec1	KCC2 bumet counter	KCC2 secondary2	HEK293 Tl flux	KCC2 retest ouab	HEK293 Tl flux2
O=C(Cc1ccccc1)NC(=S)Nc1cc(C(F)(F)F)ccc1Cl	0	46	-22	1.2	0	nt	nt	nt	nt	nt	nt
Cc1ccc([C@@H]2CC=C(C(=O)O)[C@H](c3ccccc3F)N2S(=O)(=O)c2ccccc2C)cc1	0	nt	5	nt	nt	nt	nt	nt	nt	nt	nt
COc1cccc(NC(=O)COC(=O)c2nc3nccc(C)n3n2)c1	0	-2	2	-5.4*	-5	0.0077	0.0042	0.03	?	0.018	0.011
CC(OC(=O)c1ccc(Cl)nc1)C(=O)NC1(C#N)CCCCC1 (centres undefined)	0	nt	-6	nt	-12	nt	nt	nt	nt	nt	nt
O=C(NNc1nc2c(F)cccc2s1)C1COc2ccccc2O1 (centres undefined)	0	21	2	10*	1	0.0078	0.037*	0.047*	0.035*	0.038*	0.03*
CCN1C(=O)[C@@H]2[C@@H](c3ccc(SC4CCCCC4)c(OC)c3)N3CCCC[C@@]3(C(=O)OC)[C@@H]2C1=O	0	nt	0	nt	nt	nt	nt	nt	nt	nt	nt
COc1cc([N+](=O)[O-])cc(/C=N/NC(=O)c2cc(C)nc3ccccc23)c1O	0	28	33	0.48	-2	nt	nt	nt	nt	nt	nt
O=C(OCc1ccccc1)N1CCC2CC1c1ccc(Cl)cc12 (centres undefined)	nt	nt	-21	nt	nt	nt	nt	nt	nt	nt	nt
Cc1c(Cc2ccccc2)c(=O)oc2cc(OCc3ccc(C(=O)O)cc3)ccc12	0	30	-5	-4.2*	-4	0.0081	0.0056	0.035	0.0063*	?	0.011
S=c1[nH]nc(-c2cc(-c3ccccc3)n[nH]2)n1/N=C/c1ccc(Cl)c(Cl)c1	0	-10	-9	0.3	0	nt	nt	nt	nt	nt	nt
COC(=O)C(C)(C)ONC(=O)Nc1ccc(C)cc1	0	6	3	0.14	2	nt	nt	nt	nt	nt	nt
Cc1snnc1C(=O)NC(=S)Nc1ccccc1	0	12	-6	52*	7	0.026*	0.089*	?	0.047*	0.064*	0.014*
Cc1ccc(NC(=O)CSc2nnc(C3CC3)n2CC2CCCO2)c(C)c1 (centres undefined)	0	39	0	nt	-1	nt	nt	nt	nt	nt	nt
Cc1ccc(C(=O)N2CCC(Cc3ccccc3)CC2)cc1[N+](=O)[O-]	0	-16	-9	-5.7*	10	0.008	?	0.034	0.0034	0.014*	0.011
COC(=O)c1cnn(-c2ccc(F)cc2F)c1/C=N/NC(=S)NC(C)(C)C	0	-10	4	7.8*	23	0.011	0.051*	0.031	0.017*	0.031	?
CC(C)(C)c1ccc(C(=O)CC(=O)c2cc(Cl)ccc2O)cc1	0	1	8	4.4*	106*	0.0055	0.018*	0.035	0.023*	0.025*	0.017*
CCOC(=O)c1cn(CC)c2cc(N3CCSCC3)c(F)cc2c1=O	0	-2	-3	8*	9	0.0065	0.0041	0.032	0.0075	0.019	0.01
C/C(=N\NC(=O)c1ccc(O)cc1)c1cc2ccccc2o1	0	-8	0	-2.5	-10	nt	nt	nt	nt	nt	nt
CC(C)c1cccc(O)c(=O)c1	0	28	2	9.1*	-4	0.0083	0.016*	0.032	0.013*	0.026*	?
CC1CCCN(S(=O)(=O)c2ccc(NC(=O)CCN3C(=O)c4ccccc4C3=O)cc2)C1 (centres undefined)	0	16	-2	0.023	1	0.0097	?	0.033	0.0078	0.021	0.011
COc1ccc(OC)c(NC(=O)COC(=O)c2ccc(S(=O)(=O)N3CCCCC3)cc2)c1	nt	nt	6	nt	nt	nt	nt	nt	nt	nt	nt
COc1cc(/C=N/NC(=O)CSc2cc(C)c(Br)cc2C)ccc1O	0	12	-21	0.11	27	nt	nt	nt	nt	nt	nt
O=C(NNC(=S)NC(=O)c1sc2ccccc2c1Cl)c1ccc(Cl)cc1	0	-11	4	25*	-9	0.017*	0.053*	?	0.037*	0.052*	0.013*
CCN1C[C@@H]2[C@@H]3C(=O)N(C)C(=O)[C@@H]3[C@](C)(C1=O)N2C(=O)c1ccc(C)cc1	nt	nt	2	nt	nt	nt	nt	nt	nt	nt	nt
Cc1c(/C=C/C(=O)c2ccccc2)cnn1C	0	48	-6	-0.34	-2	nt	nt	nt	nt	nt	nt
SMILES	Efflux pump mplx	PHOSPHO1 block	H9c2 protect	KCC2 mod	Calb FLC	KCC2 sec1	KCC2 bumet counter	KCC2 secondary2	HEK293 Tl flux	KCC2 retest ouab	HEK293 Tl flux2
Nn1c(COc2cccc(Br)c2)nnc1SCC(=O)NCC1CCCO1 (centres undefined)	0	nt	0	nt	nt	nt	nt	nt	nt	nt	nt
Clc1ccc(-c2c[n+](Cc3cccc(Cl)c3)c3n2CCC3)cc1	0	7	-7	0.0088	-3	nt	nt	nt	nt	nt	nt
Cc1onc(-c2ccccc2)c1C(=O)NC(=S)NNC(=O)c1ccco1	0	-91	12	6.6*	-6	0.018	0.014*	0.03	0.014*	0.021	0.015*
Cc1cc(C)cc(-n2c(SC(C)C(=O)NCc3ccc4c(c3)OCO4)nc3ccccc3c2=O)c1 (centres undefined)	1	-17	-1	-0.055	-8	nt	nt	nt	nt	nt	nt
O=C(O)CC/C(=C\c1ccc(N2CCCC2)c([N+](=O)[O-])c1)c1nc2ccccc2s1	0	16	2	-8.5*	-6	0.007	0.0046	0.02*	0.0073	0.011*	0.0097
CC/C(=N\NC(=S)Nc1cccc(C)c1)c1ccccc1	0	-3	-6	34*	5	0.021*	0.1*	0.038	?	0.067*	0.028*
Cc1nc2ccccc2n1CC(=O)NN	0	-3	6	0.6	?	nt	nt	nt	nt	nt	nt
CC(C)C(=O)N/N=C/c1ccc(OCc2ccccc2)cc1	0	-1	-11	-4.7*	-11	0.0072	0.0051	0.03	0.0073	?	0.01
CCN(c1nc(N)c(C(=O)N=C(N)N)nc1Cl)C(C)C	0	nt	-5	nt	9	nt	nt	nt	nt	nt	nt
NC(=O)C1CCN(C(=O)C2(NC(=O)Nc3cccc(F)c3)CCCCC2)CC1	0	35	10	nt	-2	nt	nt	nt	nt	nt	nt
